Experimental data from PubChem BioAssay AID1159580 (chemical genetic matrix, 2015).
Values joined by “and” are separate entries in the source; they are usually repeats but may differ in a detail not shown here. Equal values may be shown once. Among all 5,500 compounds or so, about 2,000 (36%) were called active. Roughly 18% stayed inconclusive and do not appear here. Cut-off read from the data, not from the text of the source: active = normalized growth mostly below about 0.91 (no sharp cut-off); inconclusive = no clear call, values can overlap the other calls; inactive = mostly above about 0.92. Some of the results follow.

Assay: chemical genetic growth profiling, strain panel (AID 1159580);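 note: tested at 20 µM; growth read once vehicle control cultures reached saturation at 30 °C; 1 = growth at the plate median or of vehicle wells; lower values mean less growth of the strain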
Conditions: S. cerevisiae deletion strains, growth OD

Measured: normalized growth

CC(=O)OCC[N+](C)(C)C
active: locus YAL026C, strain drs2, stronger effect = lower value 1.1 [resistant] | locus YDR137W, strain rgp1, stronger effect = lower value 1.55 [resistant] | locus YDR159W, strain sac3, stronger effect = lower value 1.15 [resistant] | locus YDR195W, strain ref2 1.21 [resistant] | locus YLR221C, strain rsa3, stronger effect = lower value 1.1 [resistant] | locus YLR262C, strain YPT6 (second series), stronger effect = lower value 1.27 [resistant] | locus YNL248C, strain rpa49, stronger effect = lower value 1.12 [resistant] | locus YOR144C, strain elg1, stronger effect = lower value 1.09 [resistant] | locus YOR270C, strain vph1, stronger effect = lower value 0.749 | locus YPL256C, strain CLN2, stronger effect = lower value 1.24 [resistant] | locus YPR141C, strain kar3, stronger effect = lower value 1.09 [resistant]
inactive: locus YAL013W, strain DEP1, stronger effect = lower value 1.01 | locus YAL021C, strain ccr4, stronger effect = lower value 1.03 | locus YAL030W, strain snc1, stronger effect = lower value 1.02 | locus YBL061C, strain skt5, stronger effect = lower value 1.03 | locus YBR009C, strain hhf1, stronger effect = lower value 1.08 | locus YBR021W, strain FUR4, stronger effect = lower value 1.06 | locus YBR023C, strain chs3, stronger effect = lower value 1.05 | locus YBR171W, strain sec66, stronger effect = lower value 0.999 | locus YBR229C, strain ROT2, stronger effect = lower value 1.01 | locus YBR231C, strain swc5, stronger effect = lower value 1.03 | locus YBR279W, strain paf1, stronger effect = lower value 1.04 | locus YCL011C, strain gbp2, stronger effect = lower value 1.07 | locus YCL016C, strain dcc1, stronger effect = lower value 1.05 | locus YCL029C, strain bik1, stronger effect = lower value 1.04 | locus YCL069W, strain vba3, stronger effect = lower value 1.03 | locus YCR088W, strain abp1, stronger effect = lower value 1.02 | locus YDL005C, strain med2, stronger effect = lower value 1 | locus YDL035C, strain GPR1, stronger effect = lower value 0.961 | locus YDL040C, strain nat1, stronger effect = lower value 1.02 | locus YDL074C, strain BRE1, stronger effect = lower value 0.965 | locus YDL101C, strain DUN1, stronger effect = lower value 0.985 | locus YDL134C, strain PPH21, stronger effect = lower value 0.986 | locus YDL185W, strain tfp1, stronger effect = lower value 0.969 | locus YDL192W, strain arf1, stronger effect = lower value 1.02 | locus YDR001C, strain nth1, stronger effect = lower value 1.01 | locus YDR069C, strain doa4, stronger effect = lower value 1 | locus YDR101C, strain arx1, stronger effect = lower value 1.07 | locus YDR162C, strain NBP2, stronger effect = lower value 0.948 | locus YDR297W, strain sur2, stronger effect = lower value 1.02 | locus YDR318W, strain mcm21, stronger effect = lower value 1.01 | locus YDR334W, strain swr1, stronger effect = lower value 1.03 | locus YDR335W, strain msn5, stronger effect = lower value 1 | locus YDR388W, stronger effect = lower value 1.02 | locus YDR392W, strain spt3, stronger effect = lower value 1.13 | locus YDR502C, strain sam2, stronger effect = lower value 1.01 | locus YEL003W, strain gim4, stronger effect = lower value 1.01 | locus YEL037C, strain rad23, stronger effect = lower value 1.03 | locus YEL061C, strain CIN8 (second series), stronger effect = lower value 1.03 | locus YEL061C, strain CIN8, stronger effect = lower value 0.993 | locus YER015W, strain faa2, stronger effect = lower value 1.07 | locus YER016W, strain bim1, stronger effect = lower value 1.02 | locus YER110C, stronger effect = lower value 1.01 | locus YER111C, strain swi4, stronger effect = lower value 1.02 | locus YER155C, strain BEM2 (second series), stronger effect = lower value 1.11 | locus YER155C, strain BEM2, stronger effect = lower value 1.02 | locus YER167W, strain BCK2, stronger effect = lower value 1.01 | locus YFR010W, strain ubp6, stronger effect = lower value 1.01 | locus YGL078C, strain dbp3, stronger effect = lower value 1.03 | locus YGL086W, strain mad1, stronger effect = lower value 1.01 | locus YGL167C, strain pmr1, stronger effect = lower value 1.01 | locus YGL173C, strain kem1, stronger effect = lower value 1.02 | locus YGL227W, strain vid30, stronger effect = lower value 1.02 | locus YGL240W, strain doc1, stronger effect = lower value 1.11 | locus YGL248W, strain PDE1, stronger effect = lower value 0.99 | locus YGL253W, strain hxk2, stronger effect = lower value 1.03 | locus YGR135W, strain pre9, stronger effect = lower value 0.996 | locus YGR252W, strain gcn5, stronger effect = lower value 0.943 | locus YHR013C, strain ard1, stronger effect = lower value 1.11 | locus YHR027C, strain rpn1, stronger effect = lower value 1.02 | locus YHR030C, strain SLT2, stronger effect = lower value 1.01 and 1.08 | locus YHR079C, strain IRE1 (second series), stronger effect = lower value 1.02 | locus YHR079C, strain IRE1, stronger effect = lower value 1.1 | locus YHR094C, strain hxt1, stronger effect = lower value 1.02 | locus YHR129C, strain ARP1, stronger effect = lower value 1.01 | locus YHR142W, strain chs7, stronger effect = lower value 1.1 | locus YHR200W, strain rpn10, stronger effect = lower value 1.02 | locus YIL066C, strain RNR3, stronger effect = lower value 0.988 | locus YIL073C, strain SPO22, stronger effect = lower value 0.973 | locus YIL125W, strain kgd1, stronger effect = lower value 1.03 | locus YIR030C, strain dcg1, stronger effect = lower value 1.06 | locus YJL092W, strain hpr5, stronger effect = lower value 1.02 | locus YJL095W, strain BCK1 (second series), stronger effect = lower value 1.02 | locus YJL095W, strain BCK1, stronger effect = lower value 0.928 and 1.07 | locus YJL115W, strain asf1, stronger effect = lower value 1.03 | locus YJL129C, strain trk1, stronger effect = lower value 1.09 | locus YJL134W, strain LCB3, stronger effect = lower value 1.02 | locus YJL154C, strain vps35, stronger effect = lower value 1.03 | locus YJL164C, strain tpk1, stronger effect = lower value 1.05 | locus YJL166W, strain qcr8, stronger effect = lower value 1.04 | locus YJL168C, strain set2, stronger effect = lower value 1.03 | locus YJL187C, strain SWE1 (second series), stronger effect = lower value 0.951 | locus YJL187C, strain SWE1, stronger effect = lower value 1.02 | locus YJR043C, strain POL32, stronger effect = lower value 0.994 | locus YJR066W, strain TOR1, stronger effect = lower value 1.03 | locus YJR075W, strain HOC1, stronger effect = lower value 0.978 | locus YKL009W, strain mrt4, stronger effect = lower value 0.945 | locus YKL068W, stronger effect = lower value 1.01 | locus YKL085W, strain MDH1 (second series), stronger effect = lower value 1.01 | locus YKL085W, strain MDH1, stronger effect = lower value 1.01 | locus YKL160W, strain elf1, stronger effect = lower value 1.03 | locus YKR001C, strain vps1, stronger effect = lower value 0.975 | locus YKR026C, strain gcn3, stronger effect = lower value 1.03 | locus YKR091W, strain srl3, stronger effect = lower value 1.02 | locus YLL001W, strain dnm1, stronger effect = lower value 1.02 | locus YLL026W, stronger effect = lower value 1.03 | locus YLL041C, strain sdh2, stronger effect = lower value 1.02 | locus YLR027C, strain aat2, stronger effect = lower value 1.02 | locus YLR039C, strain RIC1, stronger effect = lower value 0.756 | locus YLR058C, strain SHM2, stronger effect = lower value 0.972 | locus YLR102C, strain apc9, stronger effect = lower value 1.01 | locus YLR113W, strain HOG1, stronger effect = lower value 1.14 | locus YLR258W, strain gsy2, stronger effect = lower value 1.04 | locus YLR262C, strain YPT6, stronger effect = lower value 0.801 | locus YLR268W, strain sec22, stronger effect = lower value 0.967 | locus YLR320W, strain mms22, stronger effect = lower value 1.1 | locus YLR330W, strain CHS5, stronger effect = lower value 0.998 | locus YLR342W, strain FKS1 (second series), stronger effect = lower value 0.986 | locus YLR342W, strain FKS1, stronger effect = lower value 1.01 | locus YLR357W, strain rsc2, stronger effect = lower value 1.12 | locus YLR370C, strain arc18, stronger effect = lower value 1.03 | locus YLR371W, strain rom2, stronger effect = lower value 1.08 | locus YLR384C, strain iki3, stronger effect = lower value 1.02 | locus YLR418C, strain cdc73, stronger effect = lower value 0.99 | locus YML016C, strain PPZ1, stronger effect = lower value 0.993 | locus YML032C, strain rad52, stronger effect = lower value 0.918 | locus YML120C, strain ndi1, stronger effect = lower value 1.04 | locus YML124C, strain tub3, stronger effect = lower value 1 | locus YMR058W, strain fet3, stronger effect = lower value 1.05 | locus YMR078C, strain ctf18, stronger effect = lower value 1.02 | locus YMR125W, strain sto1, stronger effect = lower value 1.05 | locus YMR129W, stronger effect = lower value 1.02 | locus YMR205C, strain PFK2, stronger effect = lower value 1.08 | locus YMR223W, strain ubp8, stronger effect = lower value 0.978 | locus YMR231W, strain pep5, stronger effect = lower value 0.993 | locus YMR307W, strain GAS1, stronger effect = lower value 1.07 | locus YNL067W, strain RPL9B, stronger effect = lower value 0.961 | locus YNL071W, strain lat1, stronger effect = lower value 1.04 | locus YNL183C, strain NPR1, stronger effect = lower value 1.04 | locus YNL209W, strain ssb2, stronger effect = lower value 1.02 | locus YNL233W, strain BNI4, stronger effect = lower value 0.973 | locus YNL250W, strain rad50, stronger effect = lower value 1.02 | locus YNL271C, strain bni1, stronger effect = lower value 1.01 | locus YNL298W, strain CLA4, stronger effect = lower value 1.01 | locus YNL307C, strain MCK1, stronger effect = lower value 1.03 | locus YNL322C, strain KRE1 (second series), stronger effect = lower value 1.07 | locus YNL322C, strain KRE1, stronger effect = lower value 1.02 | locus YNR049C, strain mso1, stronger effect = lower value 1.01 | locus YNR052C, strain pop2, stronger effect = lower value 1.02 | locus YOL012C, strain htz1 1.26 | locus YOL147C, strain pex11, stronger effect = lower value 1.03 | locus YOR001W, strain rrp6, stronger effect = lower value 0.99 | locus YOR061W, strain CKA2, stronger effect = lower value 0.994 | locus YOR069W, strain VPS5, stronger effect = lower value 1.01 | locus YOR070C, strain gyp1, stronger effect = lower value 1.02 | locus YOR080W, strain dia2, stronger effect = lower value 1.02 | locus YOR083W, strain WHI5, stronger effect = lower value 1.05 | locus YOR106W, strain vam3, stronger effect = lower value 1.08 | locus YOR136W, strain idh2, stronger effect = lower value 1.02 | locus YOR184W, strain ser1, stronger effect = lower value 0.988 | locus YOR231W, strain MKK1, stronger effect = lower value 1.08 | locus YOR265W, strain rbl2, stronger effect = lower value 1.02 | locus YOR290C, strain snf2, stronger effect = lower value 1.06 | locus YOR316C, strain cot1, stronger effect = lower value 1.01 | locus YPL051W, strain arl3, stronger effect = lower value 1.05 | locus YPL055C, strain LGE1, stronger effect = lower value 0.982 | locus YPL078C, strain atp4, stronger effect = lower value 1.04 | locus YPL106C, strain sse1, stronger effect = lower value 1.02 | locus YPL240C, strain hsp82, stronger effect = lower value 1.01 | locus YPL241C, strain CIN2, stronger effect = lower value 1 | locus YPR119W, strain clb2, stronger effect = lower value 1.01 | locus YPR163C, strain tif3, stronger effect = lower value 1.01 | locus YPR167C, strain met16, stronger effect = lower value 1.03 | strain wtn01, stronger effect = lower value 0.996
